Source: the supplement of paper PMC8728848
This is one part of a sample in which the strongest signals are shown more often than they occur.

Experiments:
Assay in all cases: glycan array binding signal (z-score within array); higher = stronger binding
Settings in all cases: glycan notation: IUPAC condensed, linker removed
[1] = molecular target: Fuc(a1-2)Gal(b1-4)[Fuc(a1-3)]GlcNAc
Procedure, shortened: (§1)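 Arrays were curated from the Consortium for Functional Glycomics database, 3228 in total, and kept only where the protein sequence was available. Binding is expressed as a within-array Z-score. This score was averaged across arrays of the same protein sequence at different concentrations or buffers and across linkers, and negative values can be read as non-binding.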

[2] = molecular target: Fuc(a1-2)[Gal(a1-3)]Gal(b1-3)GlcNAc(b1-2)Man(a1-3)[Fuc(a1-2)[Gal(a1-3)]Gal(b1-3)GlcNAc(b1-2)Man(a1-6)]Man(b1-4)GlcNAc(b1-4)GlcNAc
Procedure, shortened: as §1

[3] = molecular target: Fuc(a1-2)[Gal(a1-3)]Gal(b1-4)[Fuc(a1-3)]GlcNAc
Procedure, shortened: as §1

[4] = molecular target: Fuc(a1-2)[GalNAc(a1-3)]Gal
Procedure, shortened: as §1

[5] = molecular target: Fuc(a1-2)[GalNAc(a1-3)]Gal(b1-4)[Fuc(a1-3)]GlcNAc
Procedure, shortened: as §1

[6] = molecular target: Fuc(a1-3)[Gal(b1-4)]GlcNAc(b1-2)Man(a1-3)[Fuc(a1-3)[Gal(b1-4)]GlcNAc(b1-2)Man(a1-6)]Man(b1-4)GlcNAc(b1-4)GlcNAc
Procedure, shortened: as §1

[7] = molecular target: Fuc(a1-3)[Gal(b1-4)]GlcNAc(b1-2)Man(a1-3)[Fuc(a1-3)[Gal(b1-4)]GlcNAc(b1-2)Man(a1-6)]Man(b1-4)GlcNAc(b1-4)[Fuc(a1-6)]GlcNAc
Procedure, shortened: as §1

[8] = molecular target: Fuc(a1-3)[Gal(b1-4)]GlcNAc(b1-4)Gal(b1-4)[Fuc(a1-3)]GlcNAc
Procedure, shortened: as §1

[9] = molecular target: Gal(a1-3)Gal(b1-4)GlcNAc(b1-2)Man
Procedure, shortened: as §1

[10] = molecular target: Gal(a1-3)Gal(b1-4)GlcNAc(b1-3)GalNAc
Procedure, shortened: as §1

[11] = molecular target: Gal(b1-3)Gal(b1-4)GlcNAc
Procedure, shortened: as §1

[12] = molecular target: Gal(b1-3)GlcNAc(b1-2)[Gal(b1-3)GlcNAc(b1-6)]Man(a1-6)[Gal(b1-3)GlcNAc(b1-2)Man(a1-3)]Man(b1-4)GlcNAc(b1-4)GlcNAc
Procedure, shortened: as §1

[13] = molecular target: Gal(b1-4)GlcNAc(b1-2)Man(a1-3)[Gal(b1-4)GlcNAc(b1-2)Man(a1-6)][GlcNAc(b1-4)]Man(b1-4)GlcNAc(b1-4)[Fuc(a1-6)]GlcNAc
Procedure, shortened: as §1

[14] = molecular target: Gal(b1-4)GlcNAc(b1-3)Gal(b1-4)GlcNAc(b1-3)Gal(b1-4)GlcNAc(b1-3)Gal(b1-4)GlcNAc(b1-2)Man(a1-3)[Gal(b1-4)GlcNAc(b1-3)Gal(b1-4)GlcNAc(b1-3)Gal(b1-4)GlcNAc(b1-3)Gal(b1-4)GlcNAc(b1-2)Man(a1-6)]Man(b1-4)GlcNAc(b1-4)[Fuc(a1-6)]GlcNAc
Procedure, shortened: as §1

[15] = molecular target: Gal(b1-4)GlcNAc(b1-3)Gal(b1-4)GlcNAc(b1-3)Gal(b1-4)GlcNAc(b1-3)Gal(b1-4)GlcNAc(b1-2)[Gal(b1-4)GlcNAc(b1-3)Gal(b1-4)GlcNAc(b1-3)Gal(b1-4)GlcNAc(b1-3)Gal(b1-4)GlcNAc(b1-6)]Man(a1-6)[Gal(b1-4)GlcNAc(b1-3)Gal(b1-4)GlcNAc(b1-3)Gal(b1-4)GlcNAc(b1-3)Gal(b1-4)GlcNAc(b1-2)Man(a1-3)]Man(b1-4)GlcNAc(b1-4)[Fuc(a1-6)]GlcNAc
Procedure, shortened: as §1

[16] = molecular target: Gal(b1-4)GlcNAc(b1-3)Gal(b1-4)GlcNAc(b1-3)Gal(b1-4)GlcNAc(b1-3)Gal(b1-4)GlcNAc(b1-3)Gal(b1-4)GlcNAc(b1-2)Man(a1-3)[Gal(b1-4)GlcNAc(b1-3)Gal(b1-4)GlcNAc(b1-3)Gal(b1-4)GlcNAc(b1-3)Gal(b1-4)GlcNAc(b1-3)Gal(b1-4)GlcNAc(b1-2)Man(a1-6)]Man(b1-4)GlcNAc(b1-4)GlcNAc
Procedure, shortened: as §1

[17] = molecular target: Gal(b1-4)GlcNAc(b1-3)Gal(b1-4)GlcNAc(b1-3)Gal(b1-4)GlcNAc(b1-3)Gal(b1-4)GlcNAc(b1-3)Gal(b1-4)GlcNAc(b1-2)Man(a1-3)[Gal(b1-4)GlcNAc(b1-3)Gal(b1-4)GlcNAc(b1-3)Gal(b1-4)GlcNAc(b1-3)Gal(b1-4)GlcNAc(b1-3)Gal(b1-4)GlcNAc(b1-2)Man(a1-6)]Man(b1-4)GlcNAc(b1-4)[Fuc(a1-6)]GlcNAc
Procedure, shortened: as §1

[18] = molecular target: Gal(b1-4)GlcNAc(b1-6)GalNAc
Procedure, shortened: as §1

[19] = molecular target: Gal4S6S(b1-4)GlcNAc
Procedure, shortened: as §1

[20] = molecular target: GalNAc(b1-4)GlcNAc
Procedure, shortened: as §1

[21] = molecular target: GalNAc(b1-4)GlcNAc(b1-3)GalNAc(b1-4)GlcNAc
Procedure, shortened: as §1

[22] = molecular target: GalNAc4S6S(b1-4)GlcNAc
Procedure, shortened: as §1

[23] = molecular target: GalNAc6S(b1-4)GlcNAc
Procedure, shortened: as §1

[24] = molecular target: Glc(a1-4)Glc(a1-4)Glc(a1-4)Glc
Procedure, shortened: as §1

[25] = molecular target: GlcNAc(a1-4)Gal(b1-4)GlcNAc
Procedure, shortened: as §1

[26] = molecular target: GlcNAc(b1-2)Man(a1-3)[GlcNAc(b1-2)Man(a1-6)]Man(b1-4)GlcNAc(b1-4)[Fuc(a1-6)]GlcNAc
Procedure, shortened: as §1

B1: HopZSSI-T (Helicobacter pylori), B5Z6D0 (protein)
chain: MGSSHHHHHHSSGLVPRGSHMENLYFQGEDNGFFISAGYQIGEAAQMVKNTGELKKLSDTYENLSNLLTNFNNLNQAVTNASSPSEINAAIDNLKANTQGLTGEKTNSPAYQAVYLALNAAVGLWNVIAYNVQCGPGNSSQQSVTFEGQPGHNSSSINCNLTGYNNGVSGPLSIDNFKQLNQAYQVLQQALKQGVPVLNNTNQKIEVKVTTQTNGQSSKETTTTTTTNDAQTLLQEASKMIDVLTTNCPWVNHNPGQNGGAPWGLIRQECVSGFATEFSAVTSMIKNAQEIVTQAQSLNANQNNQNAPQDFNPYTSADRAFAQNMLNHAQAQAKILELADQMKKDLNTIPSQFITNYLAACRIDGTTPSQGVTNNTWGAGCAYVEETITALNNSLAHFGTQAEQIKQSELLARTILDFRGSLSTLNSTYNSITTTASNTPNSPFLKNLISQSTNPNNPGGLQAVYQVNQSAYSQLLSATQELGHNPFRRIGLISSQT
glycan array binding signal (z-score) [1]: -0.221
glycan array binding signal (z-score) [2]: -0.111
glycan array binding signal (z-score) [3]: 0.174
glycan array binding signal (z-score) [4]: -0.229
glycan array binding signal (z-score) [5]: -0.057
glycan array binding signal (z-score) [6]: -0.248
glycan array binding signal (z-score) [7]: -0.378
glycan array binding signal (z-score) [8]: -0.536
glycan array binding signal (z-score) [9]: -0.247
glycan array binding signal (z-score) [10]: -0.615
glycan array binding signal (z-score) [11]: -0.409
glycan array binding signal (z-score) [12]: 0.014
glycan array binding signal (z-score) [13]: -0.305
glycan array binding signal (z-score) [14]: 1.74
glycan array binding signal (z-score) [15]: 0.699
glycan array binding signal (z-score) [16]: 2.12
glycan array binding signal (z-score) [17]: 1.86
glycan array binding signal (z-score) [18]: 1.25
glycan array binding signal (z-score) [19]: -0.807
glycan array binding signal (z-score) [20]: 2.32
glycan array binding signal (z-score) [21]: 0.498
glycan array binding signal (z-score) [22]: 3.87
glycan array binding signal (z-score) [23]: 9.12
glycan array binding signal (z-score) [24]: -0.263
glycan array binding signal (z-score) [25]: 0.109
glycan array binding signal (z-score) [26]: 0.081
